Experimental data taken from the supplement of paper PMC10849652.
Targets with a hit are over-represented here; the source holds about 7,900 in all. About 0.6% of all pairs of compound and target were hits. A number with no mark means an inactive call.

How the values were obtained:
Experiment in all cases: log2 fold change, soluble protein after heating vs DMSO (PISA); higher = thermal stabilisation; K562 cells, 10 uM, 30 min; active = over 0.2 and 3.5 SD of the protein, either way, in both replicates (recomputed)
[1] = compound: C1COCCN1CCN2C3=CC=CC=C3N=C2NC(=O)C4=CC(=CC=C4)[N+](=O)[O-] [IRAK-1-4 Inhibitor I]
Outline: (§1)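 Soluble protein was defined as the supernatant after 21,000xg for 90 min. It came from K562 cells at 2×10^6 cells/mL given 10 μM compound for 30 min, heated in aliquots for 3 min across 48°C-58°C, pooled, and extracted in PBS with 0.5% NP-40 at 4°C, and was quantified by TMTpro 16plex LC-MS/MS with equalised channel sums. Thermal stability against control samples, from duplicates, is reported as log2 fold change.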

[2] = compound: C=CC(=O)N1CCC[C@@H](n2nc(-c3ccc(Oc4ccccc4)cc3)c3c(N)ncnc32)C1 [ibrutinib]
Outline: as §1

[3] = compound: CC(C)(O)CC(=O)NCCn1ccc2ncnc(Nc3ccc(Oc4cccc(C(F)(F)F)c4)c(Cl)c3)c21
Outline: as §1

[4] = compound: CC(C)C1=C2N=C(C=C(N2N=C1)NCC3=CC=CC=C3)NCCCCCCN
Outline: as §1

[5] = compound: CC(C)N(C[C@H]1O[C@@H](n2cnc3c(N)ncnc32)[C@H](O)[C@@H]1O)[C@H]1C[C@@H](CCc2nc3cc(C(C)(C)C)ccc3[nH]2)C1 [pinometostat]
Outline: as §1

[6] = compound: CC1=C(C(CC(=O)N1)C2=CC=C(C=C2)C(F)(F)F)C(=O)NC3=C(C=C4C(=C3)C=NN4)F
Outline: as §1

[7] = compound: CC(C)(C)Cn1c(N)nc2ccc(-c3[nH]c(C(C)(C)C)nc3-c3ccc(F)cc3)nc21 [ralimetinib]
Outline: as §1

[8] = compound: CC(C)C[C@@H](C=O)NC(=O)[C@H](CC(C)C)NC(=O)[C@H](CC(C)C)NC(=O)OCc1ccccc1
Outline: as §1

[9] = compound: CC(=O)c1cnc2ccc(-c3cc(Cl)c(O)c(Cl)c3)nc2c1N[C@H]1CC[C@H](CN(C)C)CC1
Outline: as §1

[10] = compound: CC1=C(C2=C(C=C1)C(=O)C3=CC=CC=C3N2CCCN)C
Outline: as §1

Sequence of UniProt Q8N2W9 (Q8N2W9 whole entry, looked up): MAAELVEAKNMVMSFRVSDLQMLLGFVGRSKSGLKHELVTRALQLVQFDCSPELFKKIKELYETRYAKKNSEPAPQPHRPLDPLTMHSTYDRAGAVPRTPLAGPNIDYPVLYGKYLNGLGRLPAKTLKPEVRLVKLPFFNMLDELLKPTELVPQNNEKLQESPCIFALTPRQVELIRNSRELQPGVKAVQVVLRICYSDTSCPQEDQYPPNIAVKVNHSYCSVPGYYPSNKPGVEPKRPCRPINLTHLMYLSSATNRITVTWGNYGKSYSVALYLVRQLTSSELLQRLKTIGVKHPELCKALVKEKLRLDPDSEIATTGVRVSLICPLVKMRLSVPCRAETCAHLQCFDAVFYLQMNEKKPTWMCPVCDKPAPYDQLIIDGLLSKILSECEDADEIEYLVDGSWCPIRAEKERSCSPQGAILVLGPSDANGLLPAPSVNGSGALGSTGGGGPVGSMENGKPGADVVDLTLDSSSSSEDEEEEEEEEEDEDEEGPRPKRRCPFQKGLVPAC
Sequence of UniProt P60484 (P60484 whole entry, looked up): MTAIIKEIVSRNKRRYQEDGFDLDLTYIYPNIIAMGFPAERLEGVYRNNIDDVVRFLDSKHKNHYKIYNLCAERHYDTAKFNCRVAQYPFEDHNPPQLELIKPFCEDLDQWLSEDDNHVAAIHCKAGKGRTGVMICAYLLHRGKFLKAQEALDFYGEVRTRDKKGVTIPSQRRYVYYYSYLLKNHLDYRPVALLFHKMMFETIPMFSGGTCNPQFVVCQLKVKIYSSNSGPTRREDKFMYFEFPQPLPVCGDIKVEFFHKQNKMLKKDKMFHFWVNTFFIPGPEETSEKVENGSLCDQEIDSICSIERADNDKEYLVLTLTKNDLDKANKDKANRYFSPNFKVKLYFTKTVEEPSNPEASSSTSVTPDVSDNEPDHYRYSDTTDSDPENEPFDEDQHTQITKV
Sequence of UniProt Q15126 (Q15126 whole entry, looked up): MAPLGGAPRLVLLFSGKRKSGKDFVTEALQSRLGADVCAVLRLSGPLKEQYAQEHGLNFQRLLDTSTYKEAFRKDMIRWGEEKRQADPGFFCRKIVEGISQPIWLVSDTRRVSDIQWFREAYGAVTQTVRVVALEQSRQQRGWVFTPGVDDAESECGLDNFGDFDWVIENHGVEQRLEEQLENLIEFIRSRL
Sequence of UniProt Q8NDX5 (Q8NDX5 whole entry, looked up): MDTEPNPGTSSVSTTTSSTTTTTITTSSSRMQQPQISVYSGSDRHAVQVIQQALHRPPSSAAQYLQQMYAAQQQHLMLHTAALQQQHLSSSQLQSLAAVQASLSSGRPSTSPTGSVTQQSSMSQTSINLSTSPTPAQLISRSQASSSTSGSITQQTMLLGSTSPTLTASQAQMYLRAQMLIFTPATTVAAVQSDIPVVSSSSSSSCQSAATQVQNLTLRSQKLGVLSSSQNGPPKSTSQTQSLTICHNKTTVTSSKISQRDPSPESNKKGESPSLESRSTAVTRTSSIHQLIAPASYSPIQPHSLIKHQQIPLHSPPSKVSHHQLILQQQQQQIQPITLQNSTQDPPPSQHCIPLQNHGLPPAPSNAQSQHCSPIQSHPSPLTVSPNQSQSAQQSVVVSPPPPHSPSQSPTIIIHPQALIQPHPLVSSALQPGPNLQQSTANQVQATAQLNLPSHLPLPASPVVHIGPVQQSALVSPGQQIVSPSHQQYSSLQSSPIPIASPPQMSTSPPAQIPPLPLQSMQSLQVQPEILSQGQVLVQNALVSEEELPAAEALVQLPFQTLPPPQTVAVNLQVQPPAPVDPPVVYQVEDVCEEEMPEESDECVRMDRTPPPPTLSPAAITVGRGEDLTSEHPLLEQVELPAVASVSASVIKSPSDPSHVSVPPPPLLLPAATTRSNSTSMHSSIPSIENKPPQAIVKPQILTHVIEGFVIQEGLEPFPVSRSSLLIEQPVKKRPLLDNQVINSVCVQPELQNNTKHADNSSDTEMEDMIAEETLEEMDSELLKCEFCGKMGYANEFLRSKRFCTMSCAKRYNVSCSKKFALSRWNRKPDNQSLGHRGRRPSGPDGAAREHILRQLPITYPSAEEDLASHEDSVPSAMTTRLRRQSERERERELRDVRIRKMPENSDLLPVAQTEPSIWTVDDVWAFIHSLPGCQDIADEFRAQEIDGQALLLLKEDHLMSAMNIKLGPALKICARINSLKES
Sequence of UniProt O43924 (O43924 whole entry, looked up): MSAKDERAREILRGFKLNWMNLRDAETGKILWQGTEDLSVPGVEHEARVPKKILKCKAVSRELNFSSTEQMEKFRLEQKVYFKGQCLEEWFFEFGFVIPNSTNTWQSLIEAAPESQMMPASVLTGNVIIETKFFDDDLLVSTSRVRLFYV
Sequence of UniProt Q7Z3K3 (Q7Z3K3 whole entry, looked up): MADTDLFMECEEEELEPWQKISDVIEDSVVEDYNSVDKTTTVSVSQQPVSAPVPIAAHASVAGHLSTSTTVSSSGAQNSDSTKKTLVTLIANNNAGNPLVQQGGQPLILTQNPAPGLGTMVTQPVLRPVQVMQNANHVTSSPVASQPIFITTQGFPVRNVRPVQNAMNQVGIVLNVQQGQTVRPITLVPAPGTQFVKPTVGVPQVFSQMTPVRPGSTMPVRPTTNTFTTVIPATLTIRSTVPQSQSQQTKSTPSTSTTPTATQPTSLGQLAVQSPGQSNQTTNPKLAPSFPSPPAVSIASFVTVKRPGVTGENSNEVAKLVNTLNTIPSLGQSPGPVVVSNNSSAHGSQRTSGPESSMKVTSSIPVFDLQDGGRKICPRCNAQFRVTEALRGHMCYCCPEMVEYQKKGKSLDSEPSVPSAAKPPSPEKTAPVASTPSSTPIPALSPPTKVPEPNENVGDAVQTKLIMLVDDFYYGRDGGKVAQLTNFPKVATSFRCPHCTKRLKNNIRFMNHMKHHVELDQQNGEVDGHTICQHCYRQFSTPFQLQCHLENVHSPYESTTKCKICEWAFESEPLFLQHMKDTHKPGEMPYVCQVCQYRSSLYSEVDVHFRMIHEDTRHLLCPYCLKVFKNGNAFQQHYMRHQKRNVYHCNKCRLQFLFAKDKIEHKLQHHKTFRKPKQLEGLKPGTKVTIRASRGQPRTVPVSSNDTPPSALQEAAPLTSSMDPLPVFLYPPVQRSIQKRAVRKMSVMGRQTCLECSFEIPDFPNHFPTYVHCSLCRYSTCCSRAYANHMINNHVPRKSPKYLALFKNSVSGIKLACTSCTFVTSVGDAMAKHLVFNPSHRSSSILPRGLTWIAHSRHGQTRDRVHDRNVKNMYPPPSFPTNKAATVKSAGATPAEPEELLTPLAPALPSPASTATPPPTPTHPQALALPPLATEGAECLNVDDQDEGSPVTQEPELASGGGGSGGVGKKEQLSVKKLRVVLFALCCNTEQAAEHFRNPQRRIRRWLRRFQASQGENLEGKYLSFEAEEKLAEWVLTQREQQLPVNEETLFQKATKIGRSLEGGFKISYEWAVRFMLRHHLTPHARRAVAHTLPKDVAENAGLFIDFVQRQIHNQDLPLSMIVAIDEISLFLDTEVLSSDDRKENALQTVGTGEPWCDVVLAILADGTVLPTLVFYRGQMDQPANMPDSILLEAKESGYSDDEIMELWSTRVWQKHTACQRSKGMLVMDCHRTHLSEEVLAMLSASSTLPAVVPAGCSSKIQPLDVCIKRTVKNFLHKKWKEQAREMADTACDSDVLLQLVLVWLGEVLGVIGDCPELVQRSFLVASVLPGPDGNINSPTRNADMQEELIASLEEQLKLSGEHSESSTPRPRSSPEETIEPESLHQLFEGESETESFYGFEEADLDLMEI
Sequence of UniProt Q14671 (Q14671 whole entry, looked up): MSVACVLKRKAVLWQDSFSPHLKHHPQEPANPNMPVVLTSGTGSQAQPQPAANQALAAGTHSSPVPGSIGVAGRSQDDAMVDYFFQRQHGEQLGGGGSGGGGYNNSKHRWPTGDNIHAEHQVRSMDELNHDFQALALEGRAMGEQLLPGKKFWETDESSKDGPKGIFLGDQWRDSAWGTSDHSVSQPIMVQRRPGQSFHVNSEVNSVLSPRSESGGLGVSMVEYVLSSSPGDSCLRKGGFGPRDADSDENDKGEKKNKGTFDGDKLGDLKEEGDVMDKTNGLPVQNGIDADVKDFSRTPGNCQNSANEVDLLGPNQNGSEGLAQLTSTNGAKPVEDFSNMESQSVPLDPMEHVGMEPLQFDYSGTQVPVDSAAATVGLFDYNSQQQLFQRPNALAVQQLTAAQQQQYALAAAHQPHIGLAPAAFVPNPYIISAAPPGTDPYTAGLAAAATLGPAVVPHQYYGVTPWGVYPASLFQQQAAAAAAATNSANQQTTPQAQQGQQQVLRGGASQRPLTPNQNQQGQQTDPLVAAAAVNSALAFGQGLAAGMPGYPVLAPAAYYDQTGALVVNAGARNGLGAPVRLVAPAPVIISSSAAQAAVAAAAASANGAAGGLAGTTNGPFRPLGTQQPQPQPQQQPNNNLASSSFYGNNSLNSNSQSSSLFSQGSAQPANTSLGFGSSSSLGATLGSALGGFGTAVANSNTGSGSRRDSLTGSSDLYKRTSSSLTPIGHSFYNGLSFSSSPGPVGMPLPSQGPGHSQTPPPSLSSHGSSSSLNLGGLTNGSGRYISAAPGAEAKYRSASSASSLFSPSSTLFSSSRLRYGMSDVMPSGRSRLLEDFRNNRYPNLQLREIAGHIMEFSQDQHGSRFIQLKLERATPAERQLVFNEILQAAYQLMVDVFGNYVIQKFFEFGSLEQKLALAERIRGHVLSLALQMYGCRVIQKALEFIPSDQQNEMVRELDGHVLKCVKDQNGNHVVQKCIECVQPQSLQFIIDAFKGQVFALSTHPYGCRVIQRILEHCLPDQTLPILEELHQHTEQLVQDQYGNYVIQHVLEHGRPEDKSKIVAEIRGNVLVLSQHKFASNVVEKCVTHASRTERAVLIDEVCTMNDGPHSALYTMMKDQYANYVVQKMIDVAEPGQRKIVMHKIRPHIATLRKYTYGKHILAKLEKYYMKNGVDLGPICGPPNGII
Sequence of UniProt O75365 (O75365 whole entry, looked up): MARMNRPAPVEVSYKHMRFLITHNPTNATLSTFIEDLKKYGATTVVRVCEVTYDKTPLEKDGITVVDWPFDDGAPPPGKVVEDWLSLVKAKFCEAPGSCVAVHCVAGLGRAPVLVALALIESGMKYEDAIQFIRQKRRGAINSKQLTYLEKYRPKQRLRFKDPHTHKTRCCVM

| Target | log2 fold change [1] | log2 fold change [2] | log2 fold change [3] | log2 fold change [4] | log2 fold change [5] | log2 fold change [6] | log2 fold change [7] | log2 fold change [8] | log2 fold change [9] | log2 fold change [10] |
| --- | --- | --- | --- | --- | --- | --- | --- | --- | --- | --- |
| PHC3 isoform 7 (UniProt Q8NDX5) | -0.377 | -0.159 | -0.25 | -0.219 | -0.11 | 0.021 | – | – | – | – |
| PTEN isoform 2 (UniProt P60484) | -0.227 | – | – | -0.629 (active) | -0.006 | – | 0.062 | 0.083 | – | – |
| PCBP2 (UniProt F8VZX2) | -0.177 | 0.212 | – | -0.127 | 0.136 | 0.128 | -0.004 | 0.138 | – | – |
| PSMA3 (UniProt H0YJ03) | 0.023 | – | – | – | 0.061 | – | 0.14 | 0.067 | 0.052 | 0.046 |
| POLB (UniProt P06746) | – | – | -0.222 | 0.091 | – | -0.168 | 0.14 | 0.143 | – | 0.175 |
| PLCXD1 (UniProt Q9NUJ7) | – | 0.021 | – | – | – | – | 0.113 | 0.175 | – | – |
| POGZ (UniProt Q7Z3K3) | -0.133 | – | -0.035 | 0.066 | -0.05 | – | 0.083 | 0.038 | -0.183 | -0.826 (active) |
| PSMA3 (UniProt G3V4X5) | -0.451 | -0.065 | – | – | -0.001 | – | -0.114 | 0.733 (active) | – | – |
| PUM1 (UniProt Q14671) | 0.101 | – | – | -0.226 | 0.073 | – | – | – | -0.038 | 0.139 |
| PHRF1 (UniProt Q9P1Y6) | – | – | – | 0.718 (active) | – | – | -0.144 | 0.119 | – | – |
| PMVK (UniProt Q15126) | – | -0.039 | -0.072 | -0.195 | – | 0.15 | – | – | -0.069 | 0.061 |
| PAN2 (UniProt Q504Q3) | – | -0.134 | – | – | – | 0.099 | – | – | – | – |
| PTP4A3 (UniProt O75365) | – | 0.079 | – | – | – | – | – | – | – | – |
| PEX5 isoform 4 (UniProt P50542) | – | – | 0.038 | 0.066 | – | – | 0.145 | 0.123 | -0.035 | -0.072 |
| PIAS4 (UniProt Q8N2W9) | -0.111 | – | -0.781 (active) | – | 0.037 | – | -0.005 | 0.035 | – | -0.275 |
| PDE6D (UniProt O43924) | 0.037 | 0.086 | 0.003 | 0.164 | 0.017 | -0.016 | – | – | -0.051 | -0.01 |
